In all, about 69,000 compounds went through this assay and about 8,600 (12%) showed an effect of 50% or more. Many of the other results were omitted from the sample, so strong results are more common in it than they were.

The subject of this experiment is Plasmodium berghei. Kind of experiment: Screen against P. berghei liver stage (PbLuc), transformed with Luciferase, at 10uM. Type of experiment: functional, HepG2. Particulars: tested at 10 uM.
As to `Cc1cc(CCC(N)=O)cc(C2CCCN2Cc2ccnn2C)n1` (centres undefined), the INHIBITION came out at -2.11%.
Regarding `COc1c(C2CCCN2C(=O)c2ccnc(C)n2)c(C)nn1C` (centres undefined), the INHIBITION was 3.73%.
The value for `COc1ccccc1CN1C(=O)O[C@@H]2CN(S(=O)(=O)N(C)C)C[C@@H]21` was 7.97%.
The value for `CCN(C(=O)c1nc2c(s1)CCCN2S(C)(=O)=O)C(C)C` was 4.68%.
For `Cc1ccc(CC(=O)N2CC[C@@H]3NC(=O)CC[C@@H]32)cc1`, the INHIBITION is recorded as 58.5%.
The value for `CC(C)=CCCC1(C)CCC(=O)N(CCc2csc(N)n2)C1` (centres undefined) was 39.3%.
The value for `Cc1cc(S(C)(=O)=O)c(C)c(S(=O)(=O)NCC2CCC2)c1` was 54.4%; that for `CCOCC1CN(Cc2nccs2)Cc2nn(CC3CC3)cc21` (centres undefined) was 11.4%; that for `CS(=O)(=O)N1C[C@H]2CC[C@@H](C1)N(CCC(=O)NCc1ccccc1F)C2` was -7.02%.
The value for `Cc1ccc(CN2CC[C@H]3[C@@H]2CCC(=O)N3CCN2CCCC2)s1` was 32.4%.
As for `CN(C)C(=O)c1cccc(CN2CCOC(Cn3cccn3)C2)c1` (centres undefined), the INHIBITION is recorded as -2.33%.
In the case of `CSc1ccc(C(=O)N2C[C@@H]3CC[C@H]2CN(Cc2ccccc2)C3)cc1`, the INHIBITION was 39.1%.
The value for `COc1cc(C(=O)N2CCCS2(=O)=O)cc(Cl)c1OC` was 21.1%; that for `CCN(CC)CCNC(=O)c1ccc(-n2ccc3ccccc32)s1` was 75.1%.
The value for `CCc1nnc2n1CCN(C(=O)c1cc3cc(C)ccc3[nH]1)C2` was 10%; that for `CC(C)(C)c1ncc(C(=O)NC(C(N)=O)c2ccccc2)s1` (centres undefined) was 3.15%; that for `C=C(C)CN1CCC(NC(=O)c2scnc2C)CC1` was -6.44%.
For `COc1cccc2c(=O)n(Cc3nc(C)cc(O)n3)cnc12` the value was 1.56%.
Consider `O=C1N(c2ccsc2)CCC12CCCN(Cc1cccnc1)C2` (centres undefined), for which the INHIBITION was -18.2%.
For `COc1ccc(-c2cc(C(=O)NCCCn3ccnc3C)n(C)n2)cc1` the value was 18.3%; for `O=S(=O)(C1CC1)N1CCOCC2(CCN(c3ccccn3)C2)C1` (centres undefined), -26.1%; for `COCc1ccc(CNc2cncc(-n3cccn3)n2)cc1`, -21.9%.
On to `O=C(NC1CC1)[C@H]1C[C@@H]2CCN(Cc3ccc4c(c3)OCO4)C[C@@H]2O1`, for which the INHIBITION came out at 61.1%.
For `CCN(CC1CCCO1)C(=O)Nc1ccc(OC)c(C)c1` (centres undefined) the value was -79.7%; for `Cc1n[nH]c(NC(=O)c2ccc(COCC(F)(F)F)cc2)c1C`, 52.5%.
With `Cc1ccc(CN2CCCC3(CCN(S(C)(=O)=O)C3)C2)o1` (centres undefined), the INHIBITION was 22.7%.
`CSc1ccccc1NC(=O)C1CN(C(=O)c2ccc3c(c2)OCO3)C1`: the INHIBITION is on record as 12.7%.
The value for `NCCC(=O)N1CCC2(CC1)CN(C(=O)c1ccc(Cl)cc1)CCO2` was 16.8%; that for `Cc1nc(CC(=O)N2CCC(c3ccn4nccc4n3)CC2)cs1` was 23.9%; that for `NC(=O)CN1CCCC(CCCc2ccccn2)(C(N)=O)C1` (centres undefined) was -0.902%.
For `CCc1nc(NC2CC(=O)N(CC3CCCCC3)C2)ncc1C` (centres undefined) the value was 2.97%; for `CN(C)C(=O)C1CCC2(CCN(C(=O)Nc3cccc(F)c3)CC2)O1` (centres undefined), 18.6%.
The value for `CCCn1cc(-c2ccnc(NC3CCc4ccccc4C3)n2)c(C)n1` (centres undefined) was 89.6%; that for `COC(C)(C)CNC(=O)N1CCC(n2ccc(C(F)(F)F)n2)CC1` was 33.7%; that for `CC(C)c1noc(C[S+]([O-])CC(=O)Nc2cc(F)ccc2F)n1` (centres undefined) was 56.3%.
For `Cc1nonc1CC(=O)N1C[C@H]2CC[C@@H](C1)N(Cc1ccccc1)C2=O`, the INHIBITION is given as 0.139%.
For `CCCC(=O)N(CCCN1CCOCC1)c1nc2c(Cl)cccc2s1` the value was 71.4%; for `CC(=O)Nc1ccc(C(=O)N(C)Cc2cccc(F)c2)s1`, 39.7%.
The value for `CCn1nc(CNC(=O)C2CCCN(CC(N)=O)C2)c2ccccc21` (centres undefined) was 67.2%; that for `OC1(CNCc2noc(Cc3ccccc3)n2)CCCNC1` (centres undefined) was 26%; that for `CNc1oc(-c2cc(S(=O)(=O)N3CCCCCC3)c(C)o2)nc1C#N` was 39.5%.
The value for `Cc1nc(CCC(=O)NC2CCC2)cc(C2CCCNC2)n1` (centres undefined) was 26.8%; that for `CCCC(C)N(C)Cc1nnc(-c2ccco2)o1` (centres undefined) was 26.9%.
On to `CC(C)Cc1nc(CN2CCOC(Cn3cncn3)C2)no1` (centres undefined), for which the INHIBITION was found to be 15.3%.
The value for `CCNC(=O)COc1ccc(C(=O)NC(C)CCc2ccco2)cc1` (centres undefined) was 20.6%; that for `Cc1nn(CCO)cc1CN1CCC(C(C)N2CCCC2)CC1` (centres undefined) was 32.5%; that for `Cc1nn(C)c(N(C)C)c1CNC1CCc2c(Cl)cccc21` (centres undefined) was 19.915%.
For `CC(C)OCCSCCn1nc2ccccn2c1=O` the value was 1.41%; for `Cc1cnc(C)c(-c2cccc(-c3ccn(CCN4CCCC4)n3)c2)n1`, 55.6%.
The value for `Cc1cccn2c(CC(=O)N3CCC(CCn4cccn4)CC3)cnc12` was 71.3%.
For the compound `COCCN1CCC(NCc2cccnc2)C1` (centres undefined), the INHIBITION is -27.3%.
`Cc1nc(CN2CCC3(CCCN(Cc4cccnc4)C3)C2=O)cs1` (centres undefined): the INHIBITION is on record as 36.2%.
The value for `COc1cnc(N2C[C@@H](CN3CCOCC3)[C@@H](CO)C2)nc1` was -35%; that for `CN(C)CCn1ccnc1C1CCCN(c2cc(N)ncn2)C1` (centres undefined) was 28%; that for `Cc1nnc(N2CC[C@H]3C[C@@H](C(=O)N4CCCC4)O[C@H]3C2)s1` was -0.388%.
The value for `COc1cc(C(=O)NS(=O)(=O)c2cc(Cl)sc2Cl)ccc1OC(F)F` was 93.6%; that for `Cc1ncc2c(c1CNC(=O)C1(c3ccc(F)cc3)CC1)CCNC2` was 61.9%.
The value for `CN[C@@H](CO)C(=O)NCc1cc2n(n1)CCCN(C1CCCCC1)C2` was 12.5%.
Consider `COc1ccccc1OCC(=O)NCC(C)(O)c1ccccc1` (centres undefined), for which the INHIBITION was 9.79%.
The value for `Cc1nc(CCC(N)=O)cc(C2CCCN2S(C)(=O)=O)n1` (centres undefined) was 26.1%; that for `C[C@H]1C[C@H]2CN(C(=O)CCOc3ccccc3)CC[C@H]2O1` was 27.6%; that for `Cn1cnc2cc(CCC(=O)Nc3n[nH]c(C4CCCO4)n3)ccc21` (centres undefined) was 8.99%.
As for `CC(C)c1nn(C)c(N(C)C)c1CNCc1cccnc1N(C)C`, the INHIBITION is listed as 14.815%.
The value for `Cc1cccc(CC(=O)Nc2cnn(C3CCOC3)c2)c1` (centres undefined) was -13.6%; that for `C=C(C)COc1cccc(CNCCc2nc(N)cc(O)n2)c1` was 52.6%.
For `O=C(COc1ccccc1)N1CCC[C@]2(C[C@@H](OCC3CC3)CO2)C1` the value was 27.6%.
For `Cn1cc(-c2cccc(CNC(=O)N3CCC[C@@H]3CO)c2)cn1` the value was -21.6%.
For the compound `O=S(=O)(NCC1CCN(c2cnccn2)CC1)c1ccc(F)c(Cl)c1`, the INHIBITION is given as -54.5%.
For `Cc1cc(Cl)cc(C)c1CNC1CCN(CC(=O)N(C)C)CC1` the value was 56.1%.
For `Cc1nc(C(=O)N2CCN(S(C)(=O)=O)CC2)c(-c2ccccc2Cl)s1` the value was 23%.
For `CN(C(=O)NCC1(CN2CCOCC2)CCCCC1)C1CC1` the value was 0.0944%.
With `CN(Cc1n[nH]c2c1CCCC2)C(=O)c1cccc(CCC(C)(C)O)c1`, the INHIBITION came out at 48.5%.
For `c1ccc(Oc2nccc3occc23)c(CN2CCCCC2)c1` the value was 48.8%; for `Cc1nc(CN2CCN(C(=O)CCc3cccc(Cl)c3)CC2)no1`, 75.2%; for `O=C1C(Nc2nccn3cnnc23)CCCN1c1ccccc1Cl` (centres undefined), 24.3%.
The value for `COc1cc(CNCC(C)O)cc(Cl)c1OCc1ccc(C)cc1` (centres undefined) was 52.2%; that for `COCc1cn(CC2CCN(Cc3nc(C)c[nH]3)CC2)nn1` was -7.85%.
For `Cc1n[nH]c(C2CN(CCc3cccs3)CCO2)n1` (centres undefined) the value was 35.3%; for `Cc1csc(C(=O)N2CCC(S(C)(=O)=O)CC2)c1`, 43.7%.
Regarding `CCOc1cc(NC(=O)N(C)Cc2ncnn2C)ccc1C`, the INHIBITION stood at 50.1%.
For `Cc1c(C2SCC(=O)Nc3c2c(O)nn3C(C)C)cnn1C` (centres undefined) the value was 13.1%; for `Cc1nonc1CC(=O)N1CCC2(CCCN(C3CCOCC3)C2=O)C1` (centres undefined), -41.8%.
For `CC(O)c1cn(CC2CCN(C(=O)c3cscn3)CC2)nn1` (centres undefined) the value was 30.3%; for `CN1CCCC2(CCN(Cc3cncn3C3CCCCC3)C2)C1=O` (centres undefined), 62.1%; for `CNc1ncc(C(=O)N2CCC3(CC2)Nc2ccccc2NC3=O)cn1`, 27.6%.
For `O=C(CN1CCCCC1Cn1cncn1)NC1CCN(C2CC2)CC1` (centres undefined) the value was 70.1%.
Take `Cc1ccc2c(c1)CN(CC(=O)NCCc1ccc(F)cc1)CC(C)O2` (centres undefined): the INHIBITION amounted to -46.4%.
The value for `CCCC(=O)NCCc1cc(N2CCN(C(C)=O)CC2)nc(C2CC2)n1` was 46%.
The value for `Cc1csc(CN2CC[C@@](O)(C3CCOCC3)[C@H](C)C2)n1` was 9.55%; that for `CN(C)S(=O)(=O)N1C[C@H]2CC[C@@H](C1)N(Cc1cccc(C#N)c1)C2` was -6.88%.
The value for `N#Cc1ccc(CNCC2(c3ccccc3)CCOCC2)cc1` was -32.8%.
Take `Cn1cc(CN2CCCC3(CCN(Cc4ccncc4)C3=O)C2)cn1` (centres undefined): the INHIBITION is given as 43.1%.
The value for `Cc1cc(CN2CCOC(C)(C(=O)N3CCOCC3)C2)no1` (centres undefined) was 0.301%.
The value for `Cc1ccc(S(=O)(=O)N2Cc3c(CN(C)C)nn(C)c3C2)cc1` was 0.542%.
The value for `FC(F)(F)COCCN1CCN(c2ccc3nncn3n2)CC1` was 38.8%; that for `CCCc1nc(N(C)Cc2ccco2)c2c(n1)c(C)nn2CC` was -6.42%; that for `Cc1ncccc1Oc1nccnc1C1CCN(S(C)(=O)=O)CC1` was 32.3%.
For the compound `CSC(C)C(=O)N1CCCN(Cc2cnn(C(C)C)c2)CC1` (centres undefined), the INHIBITION turned out to be -19.9%.
For `Cc1nc(Nc2ncccn2)cc(C2CCCN2C(C)C)n1` (centres undefined) the value was -0.902%; for `CN(C)c1cc(CNC(=O)CC2CCCCC2)ccn1`, 4.34%; for `CNc1cc(N2CCCC2CNCc2ccccn2)ncn1` (centres undefined), -21.3%.
For `Cc1ccc(N2CC[C@H]3OCC[C@@]3(C(=O)N3CCCC3)C2)nn1` the value was 40.1%; for `COc1ccc(C2(C(=O)NC3CCc4nccn4C3)CCCC2)cc1` (centres undefined), 24.3%.
For `Cn1ccnc1C(NCc1csc(Br)c1)c1ccccc1` (centres undefined) the value was 51.6%.
Take `Cc1ccccc1C1(CNC(=O)NCCc2nnc3n2CCC3)CC1`: the INHIBITION is given as -25.3%.
The value for `c1cc(CNc2cnc(C3CCCN3)cn2)ccn1` (centres undefined) was 3.03%.
For `Cc1nnc(NC(=O)NCc2ccc(OC(C)C)nc2)s1` the value was 21.5%.
The value for `COc1ccc(C)cc1CCNS(=O)(=O)c1ccc2c(c1)CCC(=O)N2` was 56.3%.
Consider `CC(c1cc(F)ccc1F)N(C)Cc1nc2c(cnn2C)c(=O)[nH]1` (centres undefined), for which the INHIBITION is on record as 16.34%.

(Values after ChEMBL document CHEMBL4513216, “Probing the Open Global Health Chemical Diversity Library for Multistage-Active Starting Points for Next-Generation Antimalarials” (ACS Infect Dis, 2020).)
